# The supplement of paper PMC8728848
# Shown is part of a subset that was picked to be rich in the strongest signals.
# Experiments:
# Experiment in all cases: glycan array binding signal (z-score within array); higher = stronger binding
# Conditions in all cases: glycan notation: IUPAC condensed, linker removed
# [1] = molecular target: Fuc(a1-2)Gal(b1-3)GalNAc(a1-3)[Fuc(a1-2)]Gal(b1-4)GlcNAc
# Procedure, shortened: (§1)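 The Consortium for Functional Glycomics database supplied 3228 glycan arrays, of which those lacking an available protein sequence were dropped. The binding signal, a within-array Z-score, was averaged across arrays of the same protein sequence and across linkers. Negative scores can be read as non-binding.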
# [2] = molecular target: Fuc(a1-2)Gal(b1-3)GlcNAc(b1-2)Man(a1-3)[Fuc(a1-2)Gal(b1-3)GlcNAc(b1-2)Man(a1-6)]Man(b1-4)GlcNAc(b1-4)GlcNAc
# Procedure, shortened: as §1
# [3] = molecular target: Fuc(a1-2)Gal(b1-3)GlcNAc6S
# Procedure, shortened: as §1
# [4] = molecular target: Fuc(a1-2)Gal(b1-3)[Fuc(a1-4)]GlcNAc
# Procedure, shortened: as §1
# [5] = molecular target: Fuc(a1-2)Gal(b1-3)[Fuc(a1-4)]GlcNAc(b1-3)[Gal(b1-4)GlcNAc(b1-6)]Gal(b1-4)Glc
# Procedure, shortened: as §1
# [6] = molecular target: Fuc(a1-2)[Gal(a1-4)]Gal(b1-4)GlcNAc
# Procedure, shortened: as §1
# [7] = molecular target: Fuc(a1-2)[GalNAc(a1-3)]Gal(b1-3)GalNAc(a1-3)[Fuc(a1-2)]Gal(b1-4)GlcNAc
# Procedure, shortened: as §1
# [8] = molecular target: Fuc(a1-3)[Gal(b1-4)]GlcNAc(b1-2)Man
# Procedure, shortened: as §1
# [9] = molecular target: Fuc(a1-3)[Gal(b1-4)]GlcNAc(b1-6)GalNAc
# Procedure, shortened: as §1
# [10] = molecular target: Gal(a1-4)Gal(b1-4)GlcNAc(b1-2)Man(a1-3)[Gal(a1-4)Gal(b1-4)GlcNAc(b1-2)Man(a1-6)]Man(b1-4)GlcNAc(b1-4)GlcNAc
# Procedure, shortened: as §1
# [11] = molecular target: Gal(a1-4)Gal(b1-4)GlcNAc(b1-3)Gal(b1-4)Glc
# Procedure, shortened: as §1
# [12] = molecular target: Gal(b1-3)Gal
# Procedure, shortened: as §1
# [13] = molecular target: Gal(b1-3)Gal(b1-4)GlcNAc
# Procedure, shortened: as §1
# [14] = molecular target: Gal(b1-3)GalNAc(b1-3)Gal
# Procedure, shortened: as §1
# [15] = molecular target: Gal(b1-3)GlcNAc
# Procedure, shortened: as §1
# [16] = molecular target: Gal(b1-3)[Neu5Ac(a2-6)]GlcNAc(b1-4)Gal(b1-4)Glc
# Procedure, shortened: as §1
# [17] = molecular target: Gal(b1-4)GlcNAc(b1-2)[Gal(b1-4)GlcNAc(b1-4)]Man(a1-3)[Gal(b1-4)GlcNAc(b1-2)Man(a1-6)]Man(b1-4)GlcNAc(b1-4)GlcNAc
# Procedure, shortened: as §1
# [18] = molecular target: Gal(b1-4)GlcNAc(b1-3)Gal(b1-4)GlcNAc(b1-2)Man(a1-3)[Gal(b1-4)GlcNAc(b1-3)Gal(b1-4)GlcNAc(b1-2)Man(a1-6)]Man(b1-4)GlcNAc(b1-4)[Fuc(a1-6)]GlcNAc
# Procedure, shortened: as §1
# [19] = molecular target: Gal(b1-4)GlcNAc(b1-3)Gal(b1-4)GlcNAc(b1-3)Gal(b1-4)GlcNAc(b1-2)[Gal(b1-4)GlcNAc(b1-3)Gal(b1-4)GlcNAc(b1-3)Gal(b1-4)GlcNAc(b1-6)]Man(a1-6)[Gal(b1-4)GlcNAc(b1-3)Gal(b1-4)GlcNAc(b1-3)Gal(b1-4)GlcNAc(b1-2)Man(a1-3)]Man(b1-4)GlcNAc(b1-4)[Fuc(a1-6)]GlcNAc
# Procedure, shortened: as §1
# [20] = molecular target: Gal(b1-4)GlcNAc(b1-3)Gal(b1-4)GlcNAc(b1-3)Gal(b1-4)GlcNAc(b1-3)Gal(b1-4)GlcNAc(b1-3)Gal(b1-4)GlcNAc(b1-2)[Gal(b1-4)GlcNAc(b1-3)Gal(b1-4)GlcNAc(b1-3)Gal(b1-4)GlcNAc(b1-3)Gal(b1-4)GlcNAc(b1-3)Gal(b1-4)GlcNAc(b1-6)]Man(a1-6)[Gal(b1-4)GlcNAc(b1-3)Gal(b1-4)GlcNAc(b1-3)Gal(b1-4)GlcNAc(b1-3)Gal(b1-4)GlcNAc(b1-3)Gal(b1-4)GlcNAc(b1-2)Man(a1-3)]Man(b1-4)GlcNAc(b1-4)[Fuc(a1-6)]GlcNAc
# Procedure, shortened: as §1
# [21] = molecular target: Gal(b1-4)GlcNAc(b1-3)Gal(b1-4)GlcNAc(b1-3)[Gal(b1-4)GlcNAc(b1-3)Gal(b1-4)GlcNAc(b1-6)]GalNAc
# Procedure, shortened: as §1
# [22] = molecular target: Gal3S(b1-3)GlcNAc
# Procedure, shortened: as §1
# [23] = molecular target: Gal3S(b1-4)[Fuc(a1-3)]GlcNAc6S
# Procedure, shortened: as §1
# [24] = molecular target: Gal3S6S(b1-4)GlcNAc6S
# Procedure, shortened: as §1
# [25] = molecular target: Gal4S6S(b1-4)GlcNAc
# Procedure, shortened: as §1
# [26] = molecular target: GalNAc(b1-3)GalNAc
# Procedure, shortened: as §1
# [27] = molecular target: GalNAc(b1-6)GalNAc
# Procedure, shortened: as §1
# [28] = molecular target: GalNAc3S(b1-4)[Fuc(a1-3)]GlcNAc
# Procedure, shortened: as §1
# [29] = molecular target: Glc(b1-6)Glc
# Procedure, shortened: as §1
# [30] = molecular target: GlcNAc(a1-4)Gal(b1-4)GlcNAc(b1-3)Gal(b1-4)[Fuc(a1-3)]GlcNAc(b1-3)Gal(b1-4)[Fuc(a1-3)]GlcNAc
# Procedure, shortened: as §1
# [31] = molecular target: GlcNAc(b1-2)Gal(b1-3)GalNAc
# Procedure, shortened: as §1
# [32] = molecular target: GlcNAc(b1-3)Fuc
# Procedure, shortened: as §1
# [33] = molecular target: GlcNAc(b1-3)Gal(b1-4)GlcNAc(b1-2)Man(a1-3)[GlcNAc(b1-3)Gal(b1-4)GlcNAc(b1-2)Man(a1-6)]Man(b1-4)GlcNAc(b1-4)[Fuc(a1-6)]GlcNAc
# Procedure, shortened: as §1
# [34] = molecular target: GlcNAc(b1-3)[GlcNAc(b1-6)]Gal(b1-4)GlcNAc
# Procedure, shortened: as §1
# [35] = molecular target: GlcNAc(b1-4)GlcNAc(b1-4)GlcNAc(b1-4)GlcNAc(b1-4)GlcNAc
# Procedure, shortened: as §1
# [36] = molecular target: Man(a1-2)Man(a1-3)[Man(a1-6)]Man(a1-6)[Man(a1-2)Man(a1-3)]Man(b1-4)GlcNAc(b1-4)GlcNAc
# Procedure, shortened: as §1
# [37] = molecular target: Man(a1-3)[Man(a1-6)]Man(a1-6)[Man(a1-3)]Man(b1-4)GlcNAc(b1-4)GlcNAc
# Procedure, shortened: as §1
# [38] = molecular target: Neu5Ac(a2-3)Gal(b1-3)GalNAc(b1-4)[Neu5Ac(a2-3)]Gal(b1-4)Glc
# Procedure, shortened: as §1
# [39] = molecular target: Neu5Ac(a2-3)Gal(b1-3)GlcNAc(b1-2)Man
# Procedure, shortened: as §1
# [40] = molecular target: Neu5Ac(a2-3)Gal(b1-3)GlcNAc(b1-3)Gal(b1-4)GlcNAc
# Procedure, shortened: as §1
# [41] = molecular target: Neu5Ac(a2-3)Gal(b1-3)[GlcNAc(b1-6)]GalNAc
# Procedure, shortened: as §1
# [42] = molecular target: Neu5Ac(a2-3)Gal(b1-3)]Neu5Ac(a2-3)Gal(b1-4)]GlcNAc
# Procedure, shortened: as §1
# [43] = molecular target: Neu5Ac(a2-3)Gal(b1-4)GlcNAc(b1-2)Man(a1-3)[Neu5Ac(a2-3)Gal(b1-4)GlcNAc(b1-2)Man(a1-6)]Man(b1-4)GlcNAc(b1-4)[Fuc(a1-6)]GlcNAc
# Procedure, shortened: as §1
# [44] = molecular target: Neu5Ac(a2-3)Gal(b1-4)GlcNAc(b1-3)Gal(b1-4)GlcNAc
# Procedure, shortened: as §1
# [45] = molecular target: Neu5Ac(a2-3)Gal(b1-4)GlcNAc6S
# Procedure, shortened: as §1
# [46] = molecular target: Neu5Ac(a2-3)Gal(b1-4)[Fuc(a1-3)]GlcNAc(b1-2)Man
# Procedure, shortened: as §1
# [47] = molecular target: Neu5Ac(a2-6)Gal(b1-4)GlcNAc(b1-2)Man(a1-6)[Man(a1-3)]Man(b1-4)GlcNAc(b1-4)GlcNAc
# Procedure, shortened: as §1
# [48] = molecular target: Neu5Ac(a2-6)Gal(b1-4)GlcNAc(b1-3)Gal(b1-4)GlcNAc(b1-3)Gal(b1-4)GlcNAc(b1-2)Man(a1-3)[Neu5Ac(a2-6)Gal(b1-4)GlcNAc(b1-3)Gal(b1-4)GlcNAc(b1-3)Gal(b1-4)GlcNAc(b1-2)Man(a1-6)]GalNAc
# Procedure, shortened: as §1
# [49] = molecular target: Neu5Ac(a2-6)Gal(b1-4)GlcNAc(b1-3)Gal(b1-4)GlcNAc(b1-3)GalNAc
# Procedure, shortened: as §1
# [50] = molecular target: Neu5Ac(a2-6)Gal(b1-4)GlcNAc(b1-3)Gal(b1-4)GlcNAc(b1-3)[Neu5Ac(a2-6)Gal(b1-4)GlcNAc(b1-3)Gal(b1-4)GlcNAc(b1-6)]GalNAc
# Procedure, shortened: as §1
# [51] = molecular target: Neu5Ac(a2-6)Gal(b1-4)GlcNAc(b1-6)[Gal(b1-3)GlcNAc(b1-3)]Gal(b1-4)Glc
# Procedure, shortened: as §1
# [52] = molecular target: Neu5Ac(a2-6)GalNAc(b1-4)GlcNAc6S
# Procedure, shortened: as §1
# [53] = molecular target: Neu5Ac(a2-8)Neu5Gc(a2-3)Gal(b1-4)GlcNAc
# Procedure, shortened: as §1
# [54] = molecular target: Neu5Gc(a2-3)Gal(b1-4)GlcNAc(b1-3)Gal(b1-4)GlcNAc(b1-2)Man(a1-3)[Neu5Gc(a2-3)Gal(b1-4)GlcNAc(b1-3)Gal(b1-4)GlcNAc(b1-2)Man(a1-6)]Man(b1-4)GlcNAc(b1-4)GlcNAc
# Procedure, shortened: as §1
binder,measurement,setting,value
SJCP1531 (Schistosoma japonicum) (protein) MFKVRIINLVNISTVLLLINLLQTKSQVNVEQLVTVLEVNIKAQLKNKTTEVLVEWNPLYQDNSMPEYRKLLDETCKLFLPFVNEKVPPSTYGGECTNANFSEAPQDGSYSRVNAELRLIYKYSDNPQIQTDRLQDDLNDREEFITSESSFVAYNPKFTVKIEKLFIPISESQTTPPPTTAKNDASKKDDDDNGGEDSKAPIDTFAMTASGNKGKKDDDDNGGEDSKAPIDTFAMTASGSKDERSTWTIIGIITLVVLIFVVIGGGITVFVKRC,glycan array binding signal (z-score),[1],-0.571
same,glycan array binding signal (z-score),[2],-0.207
same,glycan array binding signal (z-score),[3],-0.955
same,glycan array binding signal (z-score),[4],0.144
same,glycan array binding signal (z-score),[5],0.498
same,glycan array binding signal (z-score),[6],0.12
same,glycan array binding signal (z-score),[7],-0.433
same,glycan array binding signal (z-score),[8],0.026
same,glycan array binding signal (z-score),[9],1.34
same,glycan array binding signal (z-score),[10],2.24
same,glycan array binding signal (z-score),[11],1.03
same,glycan array binding signal (z-score),[12],3.29
same,glycan array binding signal (z-score),[13],0.064
same,glycan array binding signal (z-score),[14],-0.062
same,glycan array binding signal (z-score),[15],0.101
same,glycan array binding signal (z-score),[16],-1.38
same,glycan array binding signal (z-score),[17],0.725
same,glycan array binding signal (z-score),[18],2.21
same,glycan array binding signal (z-score),[19],2.79
same,glycan array binding signal (z-score),[20],2.63
same,glycan array binding signal (z-score),[21],2.8
same,glycan array binding signal (z-score),[22],0.215
same,glycan array binding signal (z-score),[23],1.28
same,glycan array binding signal (z-score),[24],3.17
same,glycan array binding signal (z-score),[25],-0.722
same,glycan array binding signal (z-score),[26],0.218
same,glycan array binding signal (z-score),[27],2.81
same,glycan array binding signal (z-score),[28],-1.15
same,glycan array binding signal (z-score),[29],-0.797
same,glycan array binding signal (z-score),[30],2.8
same,glycan array binding signal (z-score),[31],-1.08
same,glycan array binding signal (z-score),[32],-0.112
same,glycan array binding signal (z-score),[33],-0.143
same,glycan array binding signal (z-score),[34],0.523
same,glycan array binding signal (z-score),[35],-0.099
same,glycan array binding signal (z-score),[36],-1.4
same,glycan array binding signal (z-score),[37],-0.243
same,glycan array binding signal (z-score),[38],-1.32
same,glycan array binding signal (z-score),[39],-0.604
same,glycan array binding signal (z-score),[40],-0.438
same,glycan array binding signal (z-score),[41],0.205
same,glycan array binding signal (z-score),[42],-0.188
same,glycan array binding signal (z-score),[43],-1.15
same,glycan array binding signal (z-score),[44],2.53
same,glycan array binding signal (z-score),[45],0.004
same,glycan array binding signal (z-score),[46],-0.84
same,glycan array binding signal (z-score),[47],-1.2
same,glycan array binding signal (z-score),[48],3.3
same,glycan array binding signal (z-score),[49],2.87
same,glycan array binding signal (z-score),[50],3
same,glycan array binding signal (z-score),[51],0.485
same,glycan array binding signal (z-score),[52],0.413
same,glycan array binding signal (z-score),[53],-1.65
same,glycan array binding signal (z-score),[54],0.86
